HT1080NT lethal – kills 2HG-producing HT-1080-NT fibrosarcoma cells. 1.6% of 360,000 active. Potency, µM (series often up to 46.1 µM), usual class: cytotoxic. HT-1080-NT fibrosarcoma viability, CellTiter-Glo ATP luminescence, 48 h;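 note: NT is the 2HG producing partner of a matched IDH1 knockdown line; nearly all actives have a fitted effect of over 55% in size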
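Fibrosarcoma NT cells, 750 per well in 5% FBS RPMI, were exposed to compound for 48 hours. Viability: CellTiter-Glo luminescence.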
TDP1 cell CPT – growth inhibition of DT40 Tdp1-/-;hTDP1 cells with camptothecin (screen for TDP1 inhibitors). 12% of 420,000 active. Potency, µM (highest dose often 46.2 µM), actives largely listed as inhibitors. chicken DT40 Tdp1-/-;hTDP1 cells + 20 nM CPT, ATP luminescence, 48 h. AID 686979; note: nearly all actives have a fitted effect of over 55% in size
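Cell growth measured by CellTiter-Glo luminescence after a minimum 48 h, 37 C compound exposure with 20 nM CPT in Tdp1-knockout DT40 cells stably expressing hTDP1, seeded 400/well; qHTS titration format.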
DT40 TDP1 no CPT – qHTS for Inhibitors of human tyrosyl-DNA phosphodiesterase 1 (TDP1): qHTS in cells in absence of CPT. 15% of 420,000 active. DT40 Tdp1-/- hTDP1 cells, no CPT, ATP luminescence, 48 h. AID 686978, 2013. Potency, µM (series often up to 46.2 µM), actives largely listed as inhibitors; note: nearly all actives have a fitted effect of over 55% in size
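Compound effects on proliferation are scored in DT40 Tdp1-/-;hTDP1 cells in the absence of CPT. ATP levels (CellTiter-Glo luminescence) are recorded after a ≥48 hr, 37 °C incubation.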
HT1080 IDH1KD tx – HT-1080 IDH1 knockdown cell toxicity (counter line); HT-1080 IDH1 knockdown viability, ATP luminescence, 48 h; Potency, µM (titrated, usually from 46.1 µM), usual class: cytotoxic; 2% of 360,000 active
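HT-1080-IDH1KD cells (IDH1 knocked down), 750/well in RPMI with 5% FBS, treated with compound 48 h at 37 degrees C. Viability by CellTiter-Glo luminescence, normalised to DMSO and no-cell wells; concentration-response curves classed.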
IL-1B inflam inh – inhibitors of inflammasome signaling (IL-1 beta secretion) | THP-1 LPS/ATP IL-1B secretion, AlphaLISA, 16 h; stronger effect = lower value | activity change, % at 57.5 µM | 4.7% of 360,000 active | AID 743279; in the data active = activity change below about -50%; inconclusive = mostly about -30% to -49%
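Secreted IL-1B measured by AlphaLISA bead assay after 16 h compound exposure of THP-1 cells; compounds (final up to 57.5 uM) added 1 h before LPS (250 ng/mL) and ATP (1.25 mM) stimulation; lower signal means less secretion.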
A number is an active result; 0 = inactive; ? = inconclusive; - = not tested or not shown. Compounds with a hit are over-represented: about 19% of the library has one in this group of screens. Unless noted, calls come from the whole dose curve; as a rule, active = well fitted curve in the direction sought with a large enough effect; inconclusive = small, poorly fitted or top-dose-only effect, or another doubt; inactive = no such curve, though single readings can be large; an effect the other way counts as inactive or inconclusive.

SMILES | HT1080NT lethal | TDP1 cell CPT | DT40 TDP1 no CPT | HT1080 IDH1KD tx | IL-1B inflam inh
COc1ccc(C(C)(NC(C)=O)c2nc(-c3cccc4cccnc34)cs2)cc1 (centres undefined) | 0 | 20.6µM | 23.1µM | 0 | 0
COc1ccc(NC(=O)c2ccc(Cl)c(S(=O)(=O)N3CCc4ccccc4C3)c2)cn1 | 0 | 21µM | 23µM | 0 | 0
O=c1c2c(nc3cc(-c4cccc(Cl)c4)[nH]n13)CCC2 | 0 | ? | ? | 0 | 0
Cc1ccc2sc(C)[n+](CCO)c2c1 | 0 | ? | ? | 0 | -71
c1ccc(-c2cc3c(N4CCCC4)ncnc3s2)cc1 | 0 | ? | 20.6µM | 0 | 0
Cc1ccccc1-n1nc(CO)c(C(=O)NCc2cccnc2)n1 | - | 0 | 0 | - | -
COc1ccc(S(=O)(=O)NCc2ccncc2)cc1OC | 0 | 13µM | 14µM | 0 | 0
COc1ccc(N(CC(=O)O)S(=O)(=O)c2ccc(C)cc2)cc1Cl | 0 | 0 | 0 | 0 | 0
CCOc1ccc(S(=O)(=O)N(CC)CC(=O)NCc2ccccn2)cc1C | 0 | 0 | ? | 0 | 0
C=C[C@@H]1c2ccccc2N(S(=O)(=O)c2ccc(C)cc2)[C@H](c2ccccc2)C1(C#N)C#N | 0 | 7.9µM | 21µM | 0 | 0
O=C(O)CCC(=O)c1cccc2ccccc12 | 0 | 0 | 0 | 0 | 0
O=C(N/N=C/c1ccc(-c2cccc(C(F)(F)F)c2)o1)c1ccccc1Br | 0 | 0 | ? | ? | 0
Cc1cc(C(=O)NNc2ccc(C(C)C)cc2)n(C(C)(C)C)n1 | 0 | ? | 0 | 0 | 0
CSc1ccc2c(c1)C(N1CCN(C)CC1)Cc1ccc(F)cc1S2 (centres undefined) | ? | ? | 16.4µM | ? | -55.8
O=C(CCCCC(=O)NN=Cc1ccc2c(c1)CCC2)NN=Cc1ccc2c(c1)CCC2 | 0 | ? | ? | 0 | 0
COCCNC(=O)c1ccc(Cn2c(SCC(N)=O)nc3ccccc3c2=O)cc1 | - | 0 | 0 | - | -
Cc1cccc(N2CCN(C(=O)C3CCN(S(=O)(=O)c4cccs4)CC3)CC2)c1C | - | 21µM | 15µM | - | -
COc1ccccc1NC(=O)N1CC(=O)Nc2sc3c(c2C1c1ccccc1)CCCC3 (centres undefined) | - | 23µM | 18µM | - | -
CCOc1ccccc1NS(=O)(=O)c1ccc2c(c1)CC(C)N2C(=O)C1CC1 (centres undefined) | - | ? | 15µM | - | -
CN1CCc2c(sc(NC(=O)CSc3ccc(F)cc3)c2-c2nc3ccccc3s2)C1 | - | ? | 16.4µM | - | -
Cc1coc2cc3oc(=O)c(CC(=O)NCc4cccc(Cl)c4)c(C)c3cc12 | - | ? | 20.6µM | - | -
CCC(Sc1nc2ccsc2c(=O)n1Cc1ccc(C(=O)O)cc1)C(=O)Nc1cc(Cl)ccc1C (centres undefined) | 0 | ? | ? | 0 | 0
CCOc1cc(Br)ccc1S(=O)(=O)NCc1ccccc1 | 0 | 0 | ? | 0 | 0
CC1CCc2cc(F)ccc2N1C(=O)CCl (centres undefined) | ? | 5.8µM | 6.51µM | ? | -97.3
Cc1sc2ncnc(NCC3CCCO3)c2c1C (centres undefined) | 0 | 16µM | 9.2µM | 0 | 0
SMILES | HT1080NT lethal | TDP1 cell CPT | DT40 TDP1 no CPT | HT1080 IDH1KD tx | IL-1B inflam inh
COc1cccc(C(=O)Nc2ccc3c(cc2=O)[C@@H](NC(C)=O)CCc2cc(OC)c(OC)c(OC)c2-3)c1 | 5.8µM | 6.51µM | 2.91µM | 4.61µM | 0
O=C(CN1CCN(c2ccccc2)CC1)NC(=O)NCc1ccco1 | 0 | 0 | 0 | 0 | 0
O=S(=O)(c1ccc(NC(=S)Nc2ccccc2)cc1)N1CCOCC1 | 0 | 0 | 0 | 0 | 0
CCOC(=O)c1nc(NNC(=O)c2ccc([N+](=O)[O-])cc2)sc1C | ? | ? | ? | 7.3µM | 0
O=C(C=Cc1ccccc1Cl)c1ccccc1 | 23µM | ? | 16µM | ? | 0
O=C(Nc1cccnc1)c1ccccc1Oc1ccccc1 | 0 | 0 | 0 | 0 | 0
O=[N+]([O-])c1ccc(CN2CC(N3CCN(CCO)CC3)CS2(=O)=O)cc1 (centres undefined) | 0 | 0 | 0 | 0 | 0
O=c1[nH]c2ccccc2c(O)c1-[n+]1ccccc1 | 0 | 0 | 0 | 0 | 0
CCOC(=O)c1cnn(-c2ccc(C(=O)Nc3cccc(C(C)=O)c3)cc2)c1N | - | 2.1µM | ? | - | -
Cc1c(C(=O)N(C)Cc2nc3ccccc3c(=O)[nH]2)oc2ccccc12 | 0 | ? | 23.1µM | ? | 0
CC(C)(O)CC[C@H](OC(=O)c1ccccc1)[C@](C)(O)[C@H]1CC[C@@]2(O)C3=CC(=O)[C@@H]4C[C@@H](O)[C@H](O)C[C@]4(C)C3CC[C@]12C (some centres undefined) | 0 | 0 | 0 | 0 | 0
Cc1cc2nc(-c3cccc(NC(=O)CSc4ccc(Cl)cc4)c3)oc2cc1C | - | 16.4µM | ? | - | -
COc1ccc(CN2CCN(CC(O)Cn3c4ccccc4c4ccccc43)CC2)cc1 (centres undefined) | 18µM | ? | ? | ? | -57
Cc1ccc(N2CCN(/N=C/c3ccncc3)CC2)cc1 | 0 | 21µM | 18µM | 0 | 0
O=C1N(c2ccccc2)C[C@@H]2C[C@@H](c3cc4ccccc4o3)N3CCC[C@@]123 | ? | 0 | 23.1µM | 0.581µM | -103.0
COc1ccc(-c2cn3c(n2)sc2cc(C(=O)Nc4cc(OC)cc(OC)c4)ccc23)cc1 | - | 0 | 0 | - | -
Cc1ccc(CN2CCN(/N=C/C(Br)=C\c3ccccc3)CC2)cc1 | 0 | ? | 4.1µM | 0 | -
COCCn1c(SCC(=O)Nc2ccc(C)cc2)nc2c(oc3ccccc32)c1=O | 0 | 0 | 0 | 0 | 0
CCOC(=O)C1CCCN(C(=O)Nc2ccccc2)C1 (centres undefined) | 0 | 0 | 0 | 0 | 0
Cc1c(C(=O)Nc2cccc(Cl)c2)sc2nc3n(c(=O)c12)N=C(c1cccc(Br)c1)CS3 | - | 0 | 0 | - | -
Cc1ccc(S(=O)(=O)N2CCC(=O)N([C@H](COCc3cccc(Cl)c3)C(C)C)CC2)cc1 | 0 | 21µM | 16µM | 0 | 0
Brc1ccccc1OCCOCCOc1cccc2cccnc12 | 0 | ? | ? | ? | 0
CC(=O)/C(N=Nc1ccc(C(=O)O)cc1[N+](=O)[O-])=C(\C)O | 0 | 0 | 0 | 0 | 0
Cc1ccc(N2NC(C)(c3cccs3)NC2=S)cc1 (centres undefined) | ? | ? | ? | 0 | 0
CC(=O)Nc1ccc(OC(=O)N2CCCC2)cc1 | 0 | 0 | 0 | 0 | 0
CCc1ccc(/C=C2\Oc3ccc(C(=O)OC)cc3C2=O)cc1 | 0 | 0 | ? | ? | 0
CC1CCN(C(=O)C(=O)Nc2sc3c(c2C(N)=O)CC(C)(C)OC3)CC1 | 0 | 0 | 0 | 0 | 0
